In ChEMBL document CHEMBL3988442, “University of Dundee, Small-Polar-MMV Screening Library” (2021) one finds Percent Effect data, which are given here for eleven compounds.

For some of these results: Entries with a potency or affinity are not part of this list.

Design in all cases: scale not given: direction of the effect not stated beside the values
Assay [1] concerns the target Protein translocase subunit SecA (Escherichia coli (strain K12)) (UniProt P10408). The assay is described as follows: Assay to Identify E. coli SecA ATPase Inhibitors. The class given is functional. The conditions noted are these: 30 µM.
Assay [2] deals with T1, Ubiquitin-activating enzyme e1, putative (Leishmania donovani (strain BPK282A1)) (UniProt E9BSI1).
T1 sequence (whole entry): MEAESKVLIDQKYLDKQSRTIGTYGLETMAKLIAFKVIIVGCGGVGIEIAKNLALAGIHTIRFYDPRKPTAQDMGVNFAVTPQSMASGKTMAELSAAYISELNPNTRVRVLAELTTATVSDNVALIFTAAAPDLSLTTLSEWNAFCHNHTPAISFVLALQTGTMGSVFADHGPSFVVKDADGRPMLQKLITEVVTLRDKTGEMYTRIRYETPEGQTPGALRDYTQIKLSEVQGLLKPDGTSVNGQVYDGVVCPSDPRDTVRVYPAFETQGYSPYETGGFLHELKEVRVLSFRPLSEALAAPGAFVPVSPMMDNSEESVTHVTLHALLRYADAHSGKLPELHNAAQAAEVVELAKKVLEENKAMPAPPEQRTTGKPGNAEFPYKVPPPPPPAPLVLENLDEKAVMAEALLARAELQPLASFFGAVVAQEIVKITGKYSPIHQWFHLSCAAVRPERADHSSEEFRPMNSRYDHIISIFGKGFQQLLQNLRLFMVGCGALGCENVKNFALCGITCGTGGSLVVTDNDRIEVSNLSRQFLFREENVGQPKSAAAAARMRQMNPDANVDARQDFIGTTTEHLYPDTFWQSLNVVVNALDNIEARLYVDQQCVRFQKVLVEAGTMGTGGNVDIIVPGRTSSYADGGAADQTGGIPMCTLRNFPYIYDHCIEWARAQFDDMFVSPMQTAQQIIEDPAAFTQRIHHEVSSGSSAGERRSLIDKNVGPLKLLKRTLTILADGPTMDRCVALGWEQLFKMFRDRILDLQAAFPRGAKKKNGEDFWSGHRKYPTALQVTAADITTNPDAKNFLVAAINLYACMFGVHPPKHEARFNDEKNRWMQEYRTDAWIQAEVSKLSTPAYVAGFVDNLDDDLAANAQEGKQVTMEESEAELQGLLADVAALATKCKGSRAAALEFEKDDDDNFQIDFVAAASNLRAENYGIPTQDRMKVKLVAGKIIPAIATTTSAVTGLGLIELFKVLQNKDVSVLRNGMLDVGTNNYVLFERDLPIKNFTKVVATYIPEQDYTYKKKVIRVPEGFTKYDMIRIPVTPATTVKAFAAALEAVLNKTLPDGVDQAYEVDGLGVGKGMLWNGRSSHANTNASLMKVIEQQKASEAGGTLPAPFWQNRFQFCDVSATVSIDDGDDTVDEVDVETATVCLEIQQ
The experiment in a line: Leishmania donovani Ubiquitin Activating Enzyme (LdE1). Format: functional. The conditions noted are these: 30 µM.

Assay [3] has as its target AMP-activated protein kinase, AMPK (Homo sapiens) (UniProt P54646+O43741+P54619+Q9UGJ0+Q9Y478+Q13131+Q9UGI9). The assay is described as follows: AMP-dependent Kinase enzyme assay. An in vitro enzyme assay that detects ADP turnover that is directly proportional to AMPK activity. This uses naive AMPK that is activated during the assay with MK-8722. Format: functional. The conditions noted are these: 30 µM.

For assay [4], the target named is Sialic acid-binding Ig-like lectin 9 (Homo sapiens) (UniProt Q9Y336). The assay is described as follows: Hs-Siglec9 ALPHAscreen SOP 20170721. The conditions noted are these: 10 µM.
Sequence of Sialic acid-binding Ig-like lectin 9 (Homo sapiens) (Q9Y336 whole entry): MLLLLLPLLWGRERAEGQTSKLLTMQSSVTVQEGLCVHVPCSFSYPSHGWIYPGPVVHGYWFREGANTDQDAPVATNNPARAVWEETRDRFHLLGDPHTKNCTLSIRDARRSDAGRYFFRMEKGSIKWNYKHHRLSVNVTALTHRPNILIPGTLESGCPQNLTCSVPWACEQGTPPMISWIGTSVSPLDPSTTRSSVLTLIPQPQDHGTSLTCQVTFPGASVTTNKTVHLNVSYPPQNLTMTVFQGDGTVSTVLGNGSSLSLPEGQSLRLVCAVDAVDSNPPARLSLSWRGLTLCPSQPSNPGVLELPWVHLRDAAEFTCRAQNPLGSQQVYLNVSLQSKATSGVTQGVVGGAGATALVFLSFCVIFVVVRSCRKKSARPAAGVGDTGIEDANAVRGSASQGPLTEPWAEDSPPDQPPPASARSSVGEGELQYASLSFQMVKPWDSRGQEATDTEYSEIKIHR
The next assay deals with Trypanosoma cruzi. The assay is described as follows: Trypanosoma cruzi phosphomannomutase and mannose-1-phosphate guanylyltransferase assay. Format: functional. The note with it: 10 µM.
Assay [5] concerns the target T2, Arginase-2, mitochondrial (Homo sapiens) (UniProt P78540).
T2 sequence (whole entry): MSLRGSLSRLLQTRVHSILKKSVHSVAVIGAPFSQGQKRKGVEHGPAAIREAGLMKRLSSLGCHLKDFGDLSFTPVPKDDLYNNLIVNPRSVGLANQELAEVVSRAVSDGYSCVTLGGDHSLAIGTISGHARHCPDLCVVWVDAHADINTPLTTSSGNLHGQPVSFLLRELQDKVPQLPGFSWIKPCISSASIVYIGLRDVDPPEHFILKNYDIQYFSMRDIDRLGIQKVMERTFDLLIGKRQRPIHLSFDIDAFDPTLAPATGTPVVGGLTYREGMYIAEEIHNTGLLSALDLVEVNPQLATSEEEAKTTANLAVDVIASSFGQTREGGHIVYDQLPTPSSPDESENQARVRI
The experiment in a line: in vitro enzyme assay to detect the production of urea directly proportional to the activity of Arginase II. Also: in the data most compounds retested in dose-response had high values. Format: functional. The note with it: 33.3 µM.

Assay [6] deals with T3, Proteasome subunit beta (Trypanosoma cruzi) (UniProt O96673).
T3 sequence (whole entry): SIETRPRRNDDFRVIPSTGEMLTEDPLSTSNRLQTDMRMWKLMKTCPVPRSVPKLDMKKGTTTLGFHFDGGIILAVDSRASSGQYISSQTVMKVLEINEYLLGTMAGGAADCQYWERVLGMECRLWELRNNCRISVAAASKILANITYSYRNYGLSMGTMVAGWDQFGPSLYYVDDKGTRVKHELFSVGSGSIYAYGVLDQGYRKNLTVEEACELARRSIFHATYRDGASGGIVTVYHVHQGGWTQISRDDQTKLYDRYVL
The assay is described as follows: Trypanosoma cruzi proteasome chymotrypsin-like activity (TcProtChymo) assay. Also: in the data most compounds retested in dose-response had high values. Format: functional. The conditions noted are these: 9.37 µM.

Another assay is filed under the species Homo sapiens. The assay is described as follows: To identify inhibition of the IFN signalling (Jak-Stat) pathway via expression of an eGFP reporter gene under the control of an IFN-stimulated response element (ISRE) containing MxA promoter. The class given is functional. The note with it: 30 µM.
Assay [7] has as its target T4, Tyrosyl-tRNA synthetase, putative (Trypanosoma cruzi (strain CL Brener)) (UniProt Q4DSP6).
T4 sequence (whole entry): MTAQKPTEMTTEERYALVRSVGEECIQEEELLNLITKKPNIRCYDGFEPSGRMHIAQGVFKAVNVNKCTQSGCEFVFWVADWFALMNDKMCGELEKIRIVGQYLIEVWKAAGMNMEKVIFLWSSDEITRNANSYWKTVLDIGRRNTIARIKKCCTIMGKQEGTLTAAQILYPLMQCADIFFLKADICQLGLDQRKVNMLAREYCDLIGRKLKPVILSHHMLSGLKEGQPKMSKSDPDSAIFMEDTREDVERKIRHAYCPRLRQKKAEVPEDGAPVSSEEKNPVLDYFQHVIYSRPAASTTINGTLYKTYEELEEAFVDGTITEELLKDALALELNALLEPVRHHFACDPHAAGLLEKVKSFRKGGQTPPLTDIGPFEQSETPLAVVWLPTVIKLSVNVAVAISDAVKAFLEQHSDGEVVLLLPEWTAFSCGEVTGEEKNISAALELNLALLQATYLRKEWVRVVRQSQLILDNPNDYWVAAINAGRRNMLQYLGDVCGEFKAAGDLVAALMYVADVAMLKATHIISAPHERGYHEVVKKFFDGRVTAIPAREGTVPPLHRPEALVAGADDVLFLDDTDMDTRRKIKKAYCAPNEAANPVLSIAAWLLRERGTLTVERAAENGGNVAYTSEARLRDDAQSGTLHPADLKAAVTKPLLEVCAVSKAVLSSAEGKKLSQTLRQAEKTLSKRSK
The experiment in a line: Trypanosoma cruzi tyrosyl tRNA synthetase (TcYRS) _High Tyrosine SOP. Also: in the data most compounds retested in dose-response had high values. Format: functional. The conditions noted are these: 30 µM.

Assay [8] deals with T4, Tyrosyl-tRNA synthetase, putative (Trypanosoma cruzi (strain CL Brener)). The assay is described as follows: Trypanosoma cruzi tyrosyl tRNA synthetase (TcYRS) SOP. Format: functional. The conditions noted are these: 30 µM.
Assay [9] has as its target Chromo domain-containing protein 1 (Saccharomyces cerevisiae (strain ATCC 204508 / S288c) (Baker's yeast)) (UniProt P32657). The experiment in a line: ScCHD-1 Enzyme Inhibition Assay. Also: in the data most compounds retested in dose-response had high values. The class given is functional. The conditions noted are these: 30 µM.

Sequence of Protein translocase subunit SecA (Escherichia coli (strain K12)) (P10408 whole entry): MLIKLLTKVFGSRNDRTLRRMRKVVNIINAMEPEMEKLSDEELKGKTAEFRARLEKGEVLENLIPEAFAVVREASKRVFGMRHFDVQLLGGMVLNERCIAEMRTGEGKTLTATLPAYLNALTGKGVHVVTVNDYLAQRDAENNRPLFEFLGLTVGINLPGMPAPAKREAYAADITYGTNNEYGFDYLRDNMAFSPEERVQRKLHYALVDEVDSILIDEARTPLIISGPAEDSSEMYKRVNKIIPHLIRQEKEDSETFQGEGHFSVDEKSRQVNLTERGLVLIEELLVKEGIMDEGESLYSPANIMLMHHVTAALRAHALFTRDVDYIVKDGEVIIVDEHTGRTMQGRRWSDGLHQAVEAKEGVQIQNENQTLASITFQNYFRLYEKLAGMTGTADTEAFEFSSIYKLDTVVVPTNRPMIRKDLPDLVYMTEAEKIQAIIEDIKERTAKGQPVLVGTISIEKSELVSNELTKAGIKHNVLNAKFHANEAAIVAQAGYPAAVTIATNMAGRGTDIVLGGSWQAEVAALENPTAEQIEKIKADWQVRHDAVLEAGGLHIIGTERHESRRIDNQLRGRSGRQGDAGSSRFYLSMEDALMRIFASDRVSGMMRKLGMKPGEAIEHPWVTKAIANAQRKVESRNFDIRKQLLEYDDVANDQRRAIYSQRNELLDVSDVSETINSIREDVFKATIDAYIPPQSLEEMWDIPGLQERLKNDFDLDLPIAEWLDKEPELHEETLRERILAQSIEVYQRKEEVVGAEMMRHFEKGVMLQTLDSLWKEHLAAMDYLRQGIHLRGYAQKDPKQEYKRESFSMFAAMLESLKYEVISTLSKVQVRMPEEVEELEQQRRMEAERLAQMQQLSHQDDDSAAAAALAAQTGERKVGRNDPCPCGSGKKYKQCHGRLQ
Sequence of Chromo domain-containing protein 1 (Saccharomyces cerevisiae (strain ATCC 204508 / S288c) (Baker's yeast)) (P32657 whole entry, the tested form may be a part): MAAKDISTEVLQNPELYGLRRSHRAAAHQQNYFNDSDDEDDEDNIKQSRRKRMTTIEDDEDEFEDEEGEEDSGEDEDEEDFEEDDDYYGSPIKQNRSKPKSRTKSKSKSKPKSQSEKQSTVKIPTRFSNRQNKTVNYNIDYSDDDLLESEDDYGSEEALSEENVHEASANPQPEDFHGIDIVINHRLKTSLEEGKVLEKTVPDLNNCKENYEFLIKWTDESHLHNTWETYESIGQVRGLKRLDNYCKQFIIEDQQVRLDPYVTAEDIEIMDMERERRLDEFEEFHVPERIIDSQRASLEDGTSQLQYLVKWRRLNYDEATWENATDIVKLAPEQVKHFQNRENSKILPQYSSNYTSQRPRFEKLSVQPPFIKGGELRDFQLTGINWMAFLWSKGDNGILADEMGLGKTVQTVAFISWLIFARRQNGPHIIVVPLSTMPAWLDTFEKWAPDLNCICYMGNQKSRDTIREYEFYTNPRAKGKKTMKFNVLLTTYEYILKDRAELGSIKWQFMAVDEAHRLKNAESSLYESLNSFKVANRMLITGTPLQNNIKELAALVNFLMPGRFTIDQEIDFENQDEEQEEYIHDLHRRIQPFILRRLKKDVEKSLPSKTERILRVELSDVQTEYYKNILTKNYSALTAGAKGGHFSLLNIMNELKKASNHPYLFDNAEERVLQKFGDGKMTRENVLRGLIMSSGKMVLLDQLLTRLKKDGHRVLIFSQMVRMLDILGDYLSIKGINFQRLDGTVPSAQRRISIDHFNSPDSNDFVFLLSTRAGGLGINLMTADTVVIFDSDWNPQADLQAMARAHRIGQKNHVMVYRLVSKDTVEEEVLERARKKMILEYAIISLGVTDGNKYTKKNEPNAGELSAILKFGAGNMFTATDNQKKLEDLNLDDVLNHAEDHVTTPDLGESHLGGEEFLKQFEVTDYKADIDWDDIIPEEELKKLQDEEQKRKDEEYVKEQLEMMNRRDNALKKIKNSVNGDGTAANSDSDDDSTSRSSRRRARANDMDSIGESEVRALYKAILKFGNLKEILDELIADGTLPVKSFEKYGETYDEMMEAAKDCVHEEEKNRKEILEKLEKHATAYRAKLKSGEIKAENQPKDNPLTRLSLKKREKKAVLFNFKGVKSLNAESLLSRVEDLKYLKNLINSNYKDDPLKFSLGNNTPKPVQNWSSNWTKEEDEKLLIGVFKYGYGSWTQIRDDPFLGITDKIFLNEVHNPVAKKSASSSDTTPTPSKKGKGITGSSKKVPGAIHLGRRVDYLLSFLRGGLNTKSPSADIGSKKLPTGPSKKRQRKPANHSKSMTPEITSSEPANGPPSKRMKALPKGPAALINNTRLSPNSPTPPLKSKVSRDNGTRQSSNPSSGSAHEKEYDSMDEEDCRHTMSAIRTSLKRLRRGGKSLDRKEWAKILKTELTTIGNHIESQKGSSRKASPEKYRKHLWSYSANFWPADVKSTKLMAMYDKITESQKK

For `O=S1(=O)CCCN1Cc1coc(-c2cccs2)n1`, the Percent Effect in assay [1] is -1.93%; in assay [2], 15.3%; in assay [3], -14.2%; in [4], 1.81%; in the assay with Trypanosoma cruzi, 2.82%; in assay [5] it was 13.2%. Further, the Percent Effect is 23.3% in assay [6]; -8.56% in the assay filed under Homo sapiens; 5.26% in assay [7]; 12.8% in assay [8]; -3.41% in [9].
In the case of `CNC(=O)CSc1cnn(CC(=O)Nc2cccc(Cl)c2C)c(=O)c1Cl`, the Percent Effect in assay [1] was -2.17%; in [2], 5.48%; in assay [3], -0.626%; in [4], 4.21%; in the assay with Trypanosoma cruzi it was -4.31%; in assay [5], 2.73%. The Percent Effect stood at 17.6% in assay [6]; 9.06% in the assay listed under Homo sapiens; 4.3% in assay [7]; 12.5% in assay [8]; 1.71% in assay [9].
As to `c1ccc(-c2nnc(CNCCn3cccn3)o2)cc1`, the Percent Effect in assay [1] was -3.18%; in assay [2], -10.1%; in assay [3], 1.44%; in assay [4], -1.76%; with Trypanosoma cruzi, 1.79%; in assay [5], 3.04%. The Percent Effect in [6] is 1.72%; in the assay filed under Homo sapiens, -4.79%; in assay [7] it was 6.4%; in assay [8], 8.86%; in assay [9], -8.2%.
Regarding `Cn1nnc2c1C(COCc1ccccn1)CN(C(=O)c1cccs1)C2` (stereo unspecified), the Percent Effect in assay [1] is 3.29%; in assay [2], 16.4%; in [3], -9.82%; in assay [4], 5.59%; in the assay with Trypanosoma cruzi, 1.59%; in assay [5], -7.19%. The Percent Effect in assay [6] is 13.6%; in the assay filed under Homo sapiens it was 36.4%; in assay [7], 6.25%; in assay [8], 23.5%; in assay [9], -1.99%.
As to `COc1ccc(-c2nnc(SC(C)C(=O)NC3CC3)[nH]2)c(OC)c1` (stereo unspecified), the Percent Effect was -8.04% in assay [1]; 15.8% in [2]; 1.94% in assay [3]; -2.88% in assay [4]; 2.63% with Trypanosoma cruzi; -2.37% in assay [5]. Besides, the Percent Effect in assay [6] is 13.3%; in the assay listed under Homo sapiens, 71.7%; in assay [7], 6.38%; in assay [8], 18.2%; in [9] it was -7.11%.
As for `O=C(Cn1cc(I)cn1)Nc1cccnc1`, the Percent Effect in assay [1] is -7.8%; in assay [2], 0%; in assay [3] it was 2.58%; in [4], 6.82%; with Trypanosoma cruzi it was 1.85%; in assay [5], -10.7%. The Percent Effect is 16.4% in assay [6]; 4.4% in the assay listed under Homo sapiens; 3.19% in [7]; 7.79% in assay [8]; -7.88% in [9].
Turning to `CCOCC(O)CN1CCN(C(=O)c2cnc3n[nH]c(C)c3c2)CC1` (stereo unspecified), the Percent Effect is -4.29% in assay [1]; 10.5% in assay [2]; 1.79% in [3]; 1.55% in [4]; 5.7% in the assay on Trypanosoma cruzi; 1.44% in assay [5]. In addition, the Percent Effect in assay [6] was 8.54%; in the assay listed under Homo sapiens, 10.1%; in [7] it was 7.39%; in [8] it was 16.1%; in assay [9] it was -0.703%.
Take `Cc1occc1C(=O)N1CCc2c(COCC3CC3)cncc2C1`: the Percent Effect is -1.99% in assay [1]; 18.9% in assay [2]; -0.121% in assay [3]; -6.57% in assay [4]; 3.03% with Trypanosoma cruzi; 7.96% in assay [5]. The Percent Effect in assay [6] is 26.8%; in the assay filed under Homo sapiens, 13.8%; in [7], 10.8%; in [8] it was 20.5%; in assay [9], -0.136%.
`CCn1ncc2c1C(COCC1CC1)CN(S(=O)(=O)N(C)C)C2` (stereo unspecified): the Percent Effect in assay [1] is 0.0926%; in [2], 19.2%; in [3], -8.78%; in assay [4], 10.2%; in the assay on Trypanosoma cruzi it was 2.78%; in assay [5], -0.798%. Further, the Percent Effect in [6] is 10.4%; in the assay filed under Homo sapiens, 9.33%; in assay [7], 9.38%; in assay [8], 18.5%; in [9], -8.61%.
As for `O=C(CCN1CCC(C(=O)c2cc(F)ccc2F)CC1)NC1CC1`, the Percent Effect in assay [1] was -5.55%; in [2] it was 5.26%; in assay [3], 2.46%; in [4], 2.22%; with Trypanosoma cruzi, -0.0974%; in [5], -1.18%. Moreover, the Percent Effect is 12.4% in [6]; 16.9% in the assay filed under Homo sapiens; 3.19% in assay [7]; 15.6% in assay [8]; -3.85% in assay [9].
On to `Cc1ccc(CNCc2ccc(-n3nc(C)cc3C)nc2)cc1`, for which the Percent Effect in assay [1] was -1.16%; in assay [2], 13.2%; in [3], 0.483%; in assay [4] it was 7.65%; in the assay on Trypanosoma cruzi it was 1.5%; in [5], 0.383%. In addition, the Percent Effect in assay [6] was 11.4%; in the assay listed under Homo sapiens, 6.18%; in assay [7] it was 9.31%; in assay [8] it was 19.5%; in [9] it was -9.49%.
